From PubChem BioAssay (EPA / NIEHS)
Activity calls are given as the source filed them. Rule for the calls: active = hit-call score of the fitted dose curve at least 0.9, where 1 is the maximum; inactive = score below 0.9.

Experiments:
Details in all cases: mRNA level, 48 h; actives raise or lower the signal
[1] = read-out: Pro-epidermal growth factor (Homo sapiens) (UniProt P01133); test: LTEA_HepaRG_EGF: Life Technologies and Expression Analysis (LTEA) Assay for Epidermal growth factor (EGF) using HepaRG (AID 2283489)
Summary of the method: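 EGF expression changes in human HepaRG cells are scored by bidirectional fitting relative to 0.5% DMSO controls. Chemicals are tested at eight half-log concentrations up to 100 uM for 48 h in serum-free induction medium.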

[2] = read-out: Early growth response protein 1 (EGR1) transcription factor, EGR1 (gene 1958); test: LTEA_HepaRG_EGR1: Life Technologies and Expression Analysis (LTEA) Assay for Early growth response protein 1 (EGR1) transcription factor using HepaRG (AID 2283490)
Summary of the method: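 Differentiated human HepaRG cells in serum-free induction medium were exposed in duplicate for 48 h to eight concentrations (top 100 uM, half-log steps) in 0.5% DMSO. EGR1 mRNA was quantified by qRT-PCR, normalized to ACTB, GAPDH and POLR2A, and fitted bidirectionally versus DMSO.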

[3] = read-out: Cytochrome P450 3A7 (Homo sapiens) (UniProt P24462); test: LTEA_HepaRG_CYP3A7: Life Technologies and Expression Analysis (LTEA) Assay for CYP3A7 using HepaRG (AID 2283492)
Summary of the method: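 Cells were thawed, plated, cultured 48 h, then treated for a further 48 h with chemicals (eight-point half-log series from 100 uM, 0.5% DMSO). RNA was isolated and CYP3A7 expression quantified by qRT-PCR normalised to ACTB, GAPDH and POLR2A.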

CYP3A5 (gene 1577) = test: LTEA_HepaRG_CYP3A5: Life Technologies and Expression Analysis (LTEA) Assay for CYP3A5 using HepaRG (AID 2283493)
Summary of the method: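 Differentiated HepaRG cells in serum-free induction medium were dosed 48 h with test chemicals (8-point half-log series, top 100 uM, 0.5% DMSO, duplicate). CYP3A5 mRNA measured by qRT-PCR, normalized to ACTB, GAPDH, POLR2A; bidirectional fit versus DMSO.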

[4] = read-out: Fatty Acid-Binding Protein 1 (FABP1), FABP1 (gene 2168); test: LTEA_HepaRG_FABP1: Life Technologies and Expression Analysis (LTEA) Assay for Fatty Acid-Binding Protein 1 (FABP1) using HepaRG (AID 2283494)
Summary of the method: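 Differentiated human HepaRG cells were exposed in duplicate for 48 h in serum-free induction medium to 8-point half-log concentration series topping at 100 uM in 0.5% DMSO. FABP1 mRNA measured by TaqMan qRT-PCR, normalized to ACTB/GAPDH/POLR2A; bidirectional fit versus DMSO.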

[5] = read-out: Cytochrome P450 4A22 (Homo sapiens) (UniProt Q5TCH4); test: LTEA_HepaRG_CYP4A22: Life Technologies and Expression Analysis (LTEA) Assay for Cytochrome P450 4A22 (CYP4A22) using HepaRG (AID 2283495)
Summary of the method: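 Cryopreserved HepaRG cells, plated and cultured 48 h, then switched to serum-free induction medium and treated 48 h (duplicates, up to 100 uM, half-log steps, 0.5% DMSO). Expression change of CYP4A22 was fitted bidirectionally against vehicle.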

[6] = read-out: Cytochrome P450 7A1 (Homo sapiens) (UniProt P22680); test: LTEA_HepaRG_CYP7A1: Life Technologies and Expression Analysis (LTEA) Assay for Cytochrome P450 7A1 (CYP7A1) using HepaRG (AID 2283496)
Summary of the method: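 Gene expression endpoint in human HepaRG liver cells treated for 48 h with test chemicals (up to 100 uM, 0.5% DMSO). Values come from bidirectional concentration-response fitting versus DMSO.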

[7] = read-out: Glutathione S-Transferase (GSTA2), GSTA2 (gene 2939); test: LTEA_HepaRG_GSTA2: Life Technologies and Expression Analysis (LTEA) Assay for Glutathione S-Transferase (GSTA2) using HepaRG (AID 2283497)
Summary of the method: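 Human HepaRG cells, plated 48 h, then exposed in serum-free induction medium for 48 h to eight half-log concentrations up to 100 uM in 0.5% DMSO, duplicate. GSTA2 mRNA by qRT-PCR, normalized to ACTB/GAPDH/POLR2A; bidirectional fit versus DMSO.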

Sequence of Cytochrome P450 3A7 (Homo sapiens) (P24462 whole entry, looked up): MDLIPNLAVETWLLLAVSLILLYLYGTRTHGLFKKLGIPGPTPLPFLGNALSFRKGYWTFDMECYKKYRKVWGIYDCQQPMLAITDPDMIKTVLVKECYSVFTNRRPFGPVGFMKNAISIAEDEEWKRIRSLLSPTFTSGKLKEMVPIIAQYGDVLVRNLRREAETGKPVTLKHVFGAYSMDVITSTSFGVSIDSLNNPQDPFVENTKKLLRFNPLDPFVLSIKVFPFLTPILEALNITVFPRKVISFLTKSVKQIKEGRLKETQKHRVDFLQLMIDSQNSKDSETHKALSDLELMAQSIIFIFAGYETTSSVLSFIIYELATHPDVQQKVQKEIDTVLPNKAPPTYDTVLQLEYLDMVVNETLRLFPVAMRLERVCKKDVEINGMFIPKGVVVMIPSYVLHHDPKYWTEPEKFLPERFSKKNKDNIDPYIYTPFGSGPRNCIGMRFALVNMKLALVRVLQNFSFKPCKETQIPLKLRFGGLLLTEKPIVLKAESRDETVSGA

| SMILES | outcome [1] | outcome [2] | outcome [3] | outcome (CYP3A5 (gene 1577)) | outcome [4] | outcome [5] | outcome [6] | outcome [7] | AC50 [4] | AC50 [5] | AC50 [7] | AC50 [3] | AC50 [6] | AC50 [1] |
| --- | --- | --- | --- | --- | --- | --- | --- | --- | --- | --- | --- | --- | --- | --- |
| Nc1ccc(Cl)cc1 | inactive | inactive | inactive | inactive | inactive | inactive | inactive | inactive | – | – | – | – | – | – |
| c1cc2c3c(cccc3c1)CC2 | inactive | inactive | inactive | inactive | inactive | inactive | inactive | inactive | – | – | – | – | – | – |
| CC(Cc1ccc(OCC(=O)O)cc1)NCC(O)c1csc(C(F)(F)F)n1 (stereo not given) | inactive | inactive | inactive | inactive | inactive | inactive | inactive | inactive | – | – | – | – | – | – |
| CCCCCCCc1ccc(O)cc1 | inactive | inactive | inactive | inactive | inactive | inactive | inactive | inactive | – | – | – | – | – | – |
| [N-]=[N+]=[N-] | inactive | inactive | inactive | inactive | – | – | inactive | – | 77.6 µM (active) | 50 µM (active) | 79.3 µM (active) | – | – | – |
| CC(Cl)(Cl)C(=O)O | inactive | inactive | inactive | inactive | inactive | inactive | inactive | inactive | – | – | – | – | – | – |
| CCCCN(CCCC)SN(C)C(=O)Oc1cccc2c1OC(C)(C)C2 | inactive | inactive | – | inactive | inactive | inactive | – | inactive | – | – | – | 4.49 µM (active) | 50 µM (active) | – |
| O=P1(N(CCCl)CCCl)NCCCO1 (stereo not given) | inactive | inactive | inactive | inactive | inactive | inactive | inactive | inactive | – | – | – | – | – | – |
| CCOc1ccc(C(C)(C)COCc2cccc(Oc3ccccc3)c2)cc1 | – | inactive | – | inactive | inactive | inactive | – | inactive | – | – | – | 1.64 µM (active) | 26.8 µM (active) | 15 µM (active) |
| Cc1cccc(N)c1 | – | inactive | inactive | inactive | inactive | – | – | inactive | – | – | – | – | – | – |
| ClC(Cl)(Cl)c1ccccc1 | inactive | inactive | inactive | inactive | inactive | inactive | inactive | inactive | – | – | – | – | – | – |
